# Assay results reported in article PMC7862700, “An all-to-all approach to the identification of sequence-specific readers for epigenetic DNA modifications on cytosine”.
# Columns and labels:
# Experiment in all cases: DAPPL (digital affinity profiling via proximity ligation, sequencing); 10 mM Tris-HCl pH 7.5, 50 mM NaCl, 1 mM DTT, 4% glycerol, room temperature, 30 min; GST-TFs on glutathione beads, 16-mer random dsDNA library, 0.1% formaldehyde crosslink after washing; high values mean tight binding
# FLI1 = biological target: T1, FLI1 (Homo sapiens, UniProt Q01543 1-452); conditions: protein: recombinant; tags: N-terminal GST; dsDNA, one strand shown
# T1 sequence: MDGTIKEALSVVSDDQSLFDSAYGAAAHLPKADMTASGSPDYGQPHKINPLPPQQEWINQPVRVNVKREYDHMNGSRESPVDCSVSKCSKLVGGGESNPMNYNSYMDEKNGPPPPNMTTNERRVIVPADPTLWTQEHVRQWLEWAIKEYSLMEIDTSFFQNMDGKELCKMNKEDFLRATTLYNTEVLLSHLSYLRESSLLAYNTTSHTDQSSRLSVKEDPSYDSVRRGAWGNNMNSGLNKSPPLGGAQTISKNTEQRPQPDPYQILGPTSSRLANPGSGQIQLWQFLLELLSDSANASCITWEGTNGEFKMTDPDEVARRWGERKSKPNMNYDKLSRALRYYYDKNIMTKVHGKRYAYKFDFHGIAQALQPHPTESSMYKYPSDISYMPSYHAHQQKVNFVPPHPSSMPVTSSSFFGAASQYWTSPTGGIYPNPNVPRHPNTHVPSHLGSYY
# Outline: (§1)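 The binding signal reported is, for every hexamer, its read frequency for a factor over its read frequency for the tag-only sample. Reads came from pools of yeast-expressed, GST-fused human transcription factors on glutathione beads, barcoded with DNA and mixed with that sample, which were incubated with 200 nmole of a random double-stranded 16-mer DNA library in Tris/NaCl/DTT/glycerol buffer at room temperature for 30 min. After washing, the pools were crosslinked with 0.1% formaldehyde, proximity-ligated with BsaI/T4 ligase for 1 h at 37 °C, PCR-amplified and sequenced on an Illumina NextSeq500.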
# ELK1 = biological target: T2, ELK1 (Homo sapiens, UniProt P19419 1-428); conditions: protein: recombinant; tags: N-terminal GST; dsDNA, one strand shown
# T2 sequence: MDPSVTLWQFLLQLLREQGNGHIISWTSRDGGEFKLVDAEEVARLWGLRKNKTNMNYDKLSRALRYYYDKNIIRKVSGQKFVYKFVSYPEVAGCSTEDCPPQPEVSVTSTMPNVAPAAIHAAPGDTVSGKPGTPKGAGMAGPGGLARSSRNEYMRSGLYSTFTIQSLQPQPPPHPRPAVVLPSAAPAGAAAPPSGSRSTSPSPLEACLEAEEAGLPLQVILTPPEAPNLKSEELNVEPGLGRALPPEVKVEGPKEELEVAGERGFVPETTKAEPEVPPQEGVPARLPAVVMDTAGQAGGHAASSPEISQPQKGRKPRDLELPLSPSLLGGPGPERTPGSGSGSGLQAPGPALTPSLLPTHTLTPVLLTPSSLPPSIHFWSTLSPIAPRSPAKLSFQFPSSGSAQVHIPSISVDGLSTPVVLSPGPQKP
# Outline: as §1
# GABPA = biological target: T3, GABPA (Homo sapiens, UniProt Q06546 1-454); conditions: protein: recombinant; tags: N-terminal GST; dsDNA, one strand shown
# T3 sequence: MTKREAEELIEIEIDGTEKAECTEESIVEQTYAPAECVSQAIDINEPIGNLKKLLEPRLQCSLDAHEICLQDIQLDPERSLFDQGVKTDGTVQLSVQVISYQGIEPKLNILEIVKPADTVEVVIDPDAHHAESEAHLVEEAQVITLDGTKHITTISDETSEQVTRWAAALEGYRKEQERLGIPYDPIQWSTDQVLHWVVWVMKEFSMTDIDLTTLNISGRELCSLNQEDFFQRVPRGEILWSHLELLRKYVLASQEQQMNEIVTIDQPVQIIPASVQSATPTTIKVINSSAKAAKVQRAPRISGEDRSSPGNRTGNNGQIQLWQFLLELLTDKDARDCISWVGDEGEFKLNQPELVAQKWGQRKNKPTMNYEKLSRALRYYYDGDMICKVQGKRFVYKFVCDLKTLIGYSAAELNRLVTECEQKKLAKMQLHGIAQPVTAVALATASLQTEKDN
# Outline: as §1
# ERG = biological target: T4, ERG (Homo sapiens, UniProt P11308 1-479); conditions: protein: recombinant; tags: N-terminal GST; dsDNA, one strand shown
# T4 sequence: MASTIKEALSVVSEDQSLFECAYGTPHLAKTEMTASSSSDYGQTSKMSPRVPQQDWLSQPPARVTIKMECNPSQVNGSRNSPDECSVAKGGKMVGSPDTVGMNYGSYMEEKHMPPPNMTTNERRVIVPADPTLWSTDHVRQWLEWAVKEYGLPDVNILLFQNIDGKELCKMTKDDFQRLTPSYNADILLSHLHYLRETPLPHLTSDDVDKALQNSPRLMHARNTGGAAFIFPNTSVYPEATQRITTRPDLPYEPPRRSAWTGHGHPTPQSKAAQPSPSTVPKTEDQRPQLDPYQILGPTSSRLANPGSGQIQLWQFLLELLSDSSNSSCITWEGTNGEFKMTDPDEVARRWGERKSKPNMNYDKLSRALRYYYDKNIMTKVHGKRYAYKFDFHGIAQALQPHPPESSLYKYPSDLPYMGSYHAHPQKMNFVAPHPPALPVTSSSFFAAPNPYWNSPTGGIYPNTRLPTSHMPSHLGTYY
# Outline: as §1
# ELF1 = ELF1 (Homo sapiens, UniProt P32519 1-619); conditions: protein: recombinant; tags: N-terminal GST; dsDNA, one strand shown
# Outline: as §1
# EHF = biological target: T5, EHF (Homo sapiens, UniProt Q9NZC4 1-300); conditions: protein: recombinant; tags: N-terminal GST; dsDNA, one strand shown
# T5 sequence: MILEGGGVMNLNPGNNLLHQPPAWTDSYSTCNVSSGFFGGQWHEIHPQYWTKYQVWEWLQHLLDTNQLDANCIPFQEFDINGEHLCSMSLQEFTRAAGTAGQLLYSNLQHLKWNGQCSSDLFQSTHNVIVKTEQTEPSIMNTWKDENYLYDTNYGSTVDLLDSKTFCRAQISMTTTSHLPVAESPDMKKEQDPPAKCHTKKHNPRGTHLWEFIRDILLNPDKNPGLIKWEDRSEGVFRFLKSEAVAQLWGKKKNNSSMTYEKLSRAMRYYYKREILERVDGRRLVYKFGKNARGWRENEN
# Outline: as §1
# SPI1 = SPI1 (Homo sapiens, UniProt P17947 1-270); conditions: protein: recombinant; tags: N-terminal GST; dsDNA, one strand shown
# Outline: as §1
# SPIB = SPIB (Homo sapiens, UniProt Q01892 1-262); conditions: protein: recombinant; tags: N-terminal GST; dsDNA, one strand shown
# Outline: as §1
# ELK3 = biological target: T6, ELK3 (Homo sapiens, UniProt P41970 1-407); conditions: protein: recombinant; tags: N-terminal GST; dsDNA, one strand shown
# T6 sequence: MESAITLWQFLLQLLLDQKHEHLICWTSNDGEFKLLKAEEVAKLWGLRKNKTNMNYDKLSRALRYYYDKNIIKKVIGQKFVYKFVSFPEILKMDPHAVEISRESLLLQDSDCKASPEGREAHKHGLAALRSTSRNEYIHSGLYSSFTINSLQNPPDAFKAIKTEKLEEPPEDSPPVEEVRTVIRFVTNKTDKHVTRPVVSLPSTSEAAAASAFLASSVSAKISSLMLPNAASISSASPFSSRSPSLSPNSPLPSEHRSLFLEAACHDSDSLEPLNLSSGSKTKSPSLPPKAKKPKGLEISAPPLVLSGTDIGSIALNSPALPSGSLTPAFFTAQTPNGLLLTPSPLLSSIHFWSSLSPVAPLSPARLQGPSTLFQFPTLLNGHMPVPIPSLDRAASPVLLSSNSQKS
# Outline: as §1
# FEV = biological target: T7, FEV (Homo sapiens, UniProt Q99581 1-238); conditions: protein: recombinant; tags: N-terminal GST; dsDNA, one strand shown
# T7 sequence: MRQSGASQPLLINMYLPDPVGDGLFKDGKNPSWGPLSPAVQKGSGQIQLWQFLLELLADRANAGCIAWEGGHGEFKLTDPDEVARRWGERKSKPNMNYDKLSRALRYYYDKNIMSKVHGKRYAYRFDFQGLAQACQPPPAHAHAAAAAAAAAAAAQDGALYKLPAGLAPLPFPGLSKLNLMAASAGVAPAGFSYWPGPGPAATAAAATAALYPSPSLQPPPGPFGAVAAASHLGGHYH
# Outline: as §1
# ETV5 = ETV5 (Homo sapiens, UniProt P41161 1-510); conditions: protein: recombinant; tags: N-terminal GST; dsDNA, one strand shown
# Outline: as §1
# HSF1 = HSF1 (Homo sapiens, UniProt Q00613 1-529); conditions: protein: recombinant; tags: N-terminal GST; chain copies: 3; dsDNA, one strand shown
# Outline: as §1
# SPIC = biological target: T8, SPIC (Homo sapiens, UniProt Q8N5J4 1-248); conditions: protein: recombinant; tags: N-terminal GST; dsDNA, one strand shown
# T8 sequence: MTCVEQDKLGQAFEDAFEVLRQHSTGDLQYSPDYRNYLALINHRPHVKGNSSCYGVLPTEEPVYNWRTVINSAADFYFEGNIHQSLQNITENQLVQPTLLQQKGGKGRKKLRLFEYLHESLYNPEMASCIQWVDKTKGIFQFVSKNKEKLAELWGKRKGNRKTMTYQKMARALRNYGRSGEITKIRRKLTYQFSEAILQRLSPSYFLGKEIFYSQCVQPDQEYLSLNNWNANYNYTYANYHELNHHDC
# Outline: as §1
# ELF4 = ELF4 (Homo sapiens, UniProt Q99607 1-663); conditions: protein: recombinant; tags: N-terminal GST; dsDNA, one strand shown
# Outline: as §1
# ELK4 = biological target: T9, ELK4 (Homo sapiens, UniProt P28324-2 1-405); conditions: protein: recombinant; tags: N-terminal GST; dsDNA, one strand shown
# T9 sequence: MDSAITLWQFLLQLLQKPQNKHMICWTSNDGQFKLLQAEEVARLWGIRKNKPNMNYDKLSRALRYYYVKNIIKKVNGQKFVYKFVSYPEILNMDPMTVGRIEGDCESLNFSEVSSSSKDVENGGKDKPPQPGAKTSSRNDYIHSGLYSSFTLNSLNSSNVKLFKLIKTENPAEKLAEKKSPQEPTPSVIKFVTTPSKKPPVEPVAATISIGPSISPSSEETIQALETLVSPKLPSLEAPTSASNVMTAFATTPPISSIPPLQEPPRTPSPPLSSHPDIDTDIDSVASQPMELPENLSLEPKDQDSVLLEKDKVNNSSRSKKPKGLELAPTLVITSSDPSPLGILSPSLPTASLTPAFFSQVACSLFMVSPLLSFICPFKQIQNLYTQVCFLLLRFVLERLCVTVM
# Outline: as §1
# ELF3 = biological target: T10, ELF3 (Homo sapiens, UniProt P78545 1-371); conditions: protein: recombinant; tags: N-terminal GST; dsDNA, one strand shown
# T10 sequence: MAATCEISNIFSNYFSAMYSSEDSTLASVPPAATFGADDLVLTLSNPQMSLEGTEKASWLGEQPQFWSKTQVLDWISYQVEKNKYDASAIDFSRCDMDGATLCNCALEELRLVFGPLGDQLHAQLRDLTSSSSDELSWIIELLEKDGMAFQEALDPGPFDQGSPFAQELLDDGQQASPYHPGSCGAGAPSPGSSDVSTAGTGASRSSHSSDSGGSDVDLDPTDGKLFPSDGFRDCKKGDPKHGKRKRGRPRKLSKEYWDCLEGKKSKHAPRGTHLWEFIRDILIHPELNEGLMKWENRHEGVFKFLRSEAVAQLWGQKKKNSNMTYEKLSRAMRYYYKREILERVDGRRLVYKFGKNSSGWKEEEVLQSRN
# Outline: as §1
# CRX = CRX (Homo sapiens, UniProt O43186 1-299); conditions: protein: recombinant; tags: N-terminal GST; dsDNA, one strand shown
# Outline: as §1
# ETV1 = ETV1 (Homo sapiens, UniProt P50549 1-477); conditions: protein: recombinant; tags: N-terminal GST; dsDNA, one strand shown
# Outline: as §1
# ELF4, sequence (Q99607 whole entry): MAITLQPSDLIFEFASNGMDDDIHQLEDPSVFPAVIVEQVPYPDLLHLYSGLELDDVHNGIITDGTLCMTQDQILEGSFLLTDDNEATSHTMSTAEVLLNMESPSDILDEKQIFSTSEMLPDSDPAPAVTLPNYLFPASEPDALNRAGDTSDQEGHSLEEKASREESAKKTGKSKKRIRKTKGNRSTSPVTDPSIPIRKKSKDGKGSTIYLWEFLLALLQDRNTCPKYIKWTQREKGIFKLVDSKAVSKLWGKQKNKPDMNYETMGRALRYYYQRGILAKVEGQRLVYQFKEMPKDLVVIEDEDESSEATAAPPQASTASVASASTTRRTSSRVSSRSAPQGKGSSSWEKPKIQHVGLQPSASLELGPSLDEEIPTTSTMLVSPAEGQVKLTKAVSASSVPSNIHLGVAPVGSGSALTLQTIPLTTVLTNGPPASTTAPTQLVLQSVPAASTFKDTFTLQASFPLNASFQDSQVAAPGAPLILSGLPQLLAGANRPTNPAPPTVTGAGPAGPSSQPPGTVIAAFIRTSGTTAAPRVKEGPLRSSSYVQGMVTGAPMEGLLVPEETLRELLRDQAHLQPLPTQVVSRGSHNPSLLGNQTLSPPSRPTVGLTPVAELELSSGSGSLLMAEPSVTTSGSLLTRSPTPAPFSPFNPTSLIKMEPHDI
# HSF1, sequence (Q00613 whole entry): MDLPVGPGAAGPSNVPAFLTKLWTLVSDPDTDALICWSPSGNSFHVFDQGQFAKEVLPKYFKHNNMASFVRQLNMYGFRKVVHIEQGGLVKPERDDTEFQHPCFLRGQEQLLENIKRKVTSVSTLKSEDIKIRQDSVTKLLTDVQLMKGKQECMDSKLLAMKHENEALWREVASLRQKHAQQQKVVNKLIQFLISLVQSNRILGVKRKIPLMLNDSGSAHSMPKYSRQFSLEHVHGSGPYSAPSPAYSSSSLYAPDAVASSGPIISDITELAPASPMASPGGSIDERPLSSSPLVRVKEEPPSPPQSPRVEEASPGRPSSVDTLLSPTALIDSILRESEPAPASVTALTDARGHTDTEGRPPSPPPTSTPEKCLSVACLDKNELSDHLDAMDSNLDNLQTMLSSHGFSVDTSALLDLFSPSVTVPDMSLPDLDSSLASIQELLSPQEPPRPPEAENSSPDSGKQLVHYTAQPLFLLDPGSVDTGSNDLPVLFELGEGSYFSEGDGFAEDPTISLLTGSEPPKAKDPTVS
# ETV5, sequence (P41161 whole entry): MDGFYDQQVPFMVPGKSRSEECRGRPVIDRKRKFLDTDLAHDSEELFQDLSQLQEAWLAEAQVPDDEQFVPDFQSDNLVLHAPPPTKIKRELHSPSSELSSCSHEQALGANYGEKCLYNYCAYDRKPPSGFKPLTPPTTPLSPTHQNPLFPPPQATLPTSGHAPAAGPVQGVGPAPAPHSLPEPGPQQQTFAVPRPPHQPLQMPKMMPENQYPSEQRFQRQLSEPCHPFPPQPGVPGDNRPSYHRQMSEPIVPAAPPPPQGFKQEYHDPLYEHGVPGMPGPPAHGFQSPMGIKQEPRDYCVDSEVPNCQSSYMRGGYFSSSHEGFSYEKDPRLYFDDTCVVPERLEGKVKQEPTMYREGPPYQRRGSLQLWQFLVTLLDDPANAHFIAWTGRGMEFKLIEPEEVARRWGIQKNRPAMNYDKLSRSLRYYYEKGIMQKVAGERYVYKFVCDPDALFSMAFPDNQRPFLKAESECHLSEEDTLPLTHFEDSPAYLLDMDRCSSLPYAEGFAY
# ELF1, sequence (P32519 whole entry): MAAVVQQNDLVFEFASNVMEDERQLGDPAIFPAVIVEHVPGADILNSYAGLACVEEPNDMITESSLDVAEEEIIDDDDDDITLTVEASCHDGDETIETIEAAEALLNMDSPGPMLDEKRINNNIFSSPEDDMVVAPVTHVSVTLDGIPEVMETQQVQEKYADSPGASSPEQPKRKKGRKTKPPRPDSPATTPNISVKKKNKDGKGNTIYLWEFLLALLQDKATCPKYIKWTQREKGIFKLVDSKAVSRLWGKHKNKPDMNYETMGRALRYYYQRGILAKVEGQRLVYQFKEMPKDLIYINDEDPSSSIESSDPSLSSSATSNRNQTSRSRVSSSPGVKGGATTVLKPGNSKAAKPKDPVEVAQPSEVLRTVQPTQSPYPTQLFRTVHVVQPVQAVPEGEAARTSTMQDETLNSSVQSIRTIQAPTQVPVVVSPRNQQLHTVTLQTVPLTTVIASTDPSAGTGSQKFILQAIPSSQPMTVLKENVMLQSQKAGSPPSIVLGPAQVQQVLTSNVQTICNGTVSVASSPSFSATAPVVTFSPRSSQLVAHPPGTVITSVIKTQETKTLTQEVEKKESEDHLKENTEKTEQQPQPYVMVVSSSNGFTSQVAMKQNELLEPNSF
# SPIB, sequence (Q01892 whole entry): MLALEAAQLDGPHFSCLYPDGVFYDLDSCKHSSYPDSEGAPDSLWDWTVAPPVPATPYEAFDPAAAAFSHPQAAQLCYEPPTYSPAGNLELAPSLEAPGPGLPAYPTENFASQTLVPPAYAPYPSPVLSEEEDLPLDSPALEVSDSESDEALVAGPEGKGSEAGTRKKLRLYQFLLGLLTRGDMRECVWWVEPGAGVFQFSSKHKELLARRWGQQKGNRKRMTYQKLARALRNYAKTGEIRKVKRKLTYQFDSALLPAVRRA
# ETV1, sequence (P50549 whole entry): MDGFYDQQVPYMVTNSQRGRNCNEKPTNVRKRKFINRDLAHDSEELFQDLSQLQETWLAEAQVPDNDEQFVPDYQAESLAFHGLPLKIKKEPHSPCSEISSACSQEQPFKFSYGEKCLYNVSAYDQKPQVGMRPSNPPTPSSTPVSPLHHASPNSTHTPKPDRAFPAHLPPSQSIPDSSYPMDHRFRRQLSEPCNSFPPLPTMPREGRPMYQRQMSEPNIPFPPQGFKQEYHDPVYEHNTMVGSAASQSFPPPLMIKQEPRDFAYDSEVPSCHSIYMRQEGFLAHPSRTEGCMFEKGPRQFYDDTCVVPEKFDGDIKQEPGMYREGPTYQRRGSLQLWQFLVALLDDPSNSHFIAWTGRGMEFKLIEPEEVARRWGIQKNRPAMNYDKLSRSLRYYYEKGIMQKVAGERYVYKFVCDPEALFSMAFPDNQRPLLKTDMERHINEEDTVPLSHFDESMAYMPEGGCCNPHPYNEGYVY
# CRX, sequence (O43186 whole entry): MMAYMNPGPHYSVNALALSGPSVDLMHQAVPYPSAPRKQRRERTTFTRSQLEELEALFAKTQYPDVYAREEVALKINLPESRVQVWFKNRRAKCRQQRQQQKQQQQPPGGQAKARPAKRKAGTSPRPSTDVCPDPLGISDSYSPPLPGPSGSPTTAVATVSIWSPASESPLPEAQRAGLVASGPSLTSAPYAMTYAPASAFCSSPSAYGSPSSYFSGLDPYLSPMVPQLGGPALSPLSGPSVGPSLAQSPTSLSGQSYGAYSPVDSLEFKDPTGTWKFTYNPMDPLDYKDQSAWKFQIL
sequence,measurement,setting,value
TCCCGA,binding signal,FLI1,"1.39 fold enrichment (6-mer frequency, TF over GST control)"
same,binding signal,ELK1,"1.23 fold enrichment (6-mer frequency, TF over GST control)"
same,binding signal,GABPA,"1.47 fold enrichment (6-mer frequency, TF over GST control)"
same,binding signal,ERG,"1.27 fold enrichment (6-mer frequency, TF over GST control)"
same,binding signal,ELF1,"1.31 fold enrichment (6-mer frequency, TF over GST control)"
same,binding signal,EHF,"1.36 fold enrichment (6-mer frequency, TF over GST control)"
same,binding signal,SPI1,"1.37 fold enrichment (6-mer frequency, TF over GST control)"
same,binding signal,SPIB,"1.41 fold enrichment (6-mer frequency, TF over GST control)"
same,binding signal,ELK3,"1.35 fold enrichment (6-mer frequency, TF over GST control)"
same,binding signal,FEV,"1.31 fold enrichment (6-mer frequency, TF over GST control)"
same,binding signal,ETV5,"1.37 fold enrichment (6-mer frequency, TF over GST control)"
same,binding signal,HSF1,"2.34 fold enrichment (6-mer frequency, TF over GST control)"
same,binding signal,SPIC,"1.36 fold enrichment (6-mer frequency, TF over GST control)"
same,binding signal,ELF4,"1.25 fold enrichment (6-mer frequency, TF over GST control)"
same,binding signal,ELK4,"1.42 fold enrichment (6-mer frequency, TF over GST control)"
same,binding signal,ELF3,"1.26 fold enrichment (6-mer frequency, TF over GST control)"
same,binding signal,CRX,"1.59 fold enrichment (6-mer frequency, TF over GST control)"
same,binding signal,ETV1,"1.29 fold enrichment (6-mer frequency, TF over GST control)"
